Measured values published in the supplement of paper PMC6805474.
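Throughout, for phenotypic severity score (0-4): visual microscopic scoring of shape, motility and density changes versus 0.5% DMSO solvent controls, one point per descriptor, degeneracy or death scored 4, mean of duplicate wells.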

What follows are compounds tested on Schistosoma mansoni schistosomula (LE) (assay: XTT viability relative to DMSO control; higher = more viable (less active)). Conditions: 72 h; 10 µM.
Description: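 XTT/PMS was then added for a further 24 h (72 h total) and A450 was read. % viability = (sample - heat-killed control)/(DMSO control - heat-killed control) x 100, from duplicate wells in two independent experiments.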
With c1ccc(C[C@@H]2CN(c3nccc(Oc4ccc(-n5ccnc5)cc4)n3)CCN2)cc1 the XTT viability was 94.4%. Cc1nc(-c2cccc(NCc3ccccc3)c2)[nH]c1C gave an XTT viability of 104%. For c1cc(C2=NCCN2)cc(-c2cc(-c3ccc(C4=NCCN4)cc3)no2)c1, the XTT viability was 115%. With NCCC(O)C(=O)N[C@@H]1C[C@H](N)[C@@H](OC2O[C@H](CN)[C@@H](O)[C@H](O)[C@H]2O)[C@H](O)C1OC1O[C@H](CO)[C@@H](O)[C@H](N)[C@H]1O (stereo partly drawn) the XTT viability was 93.8%. With Nc1ccc(C(=O)Nc2ccc(-c3nc4ccccc4o3)cc2)cc1 the XTT viability was 64.2%. Cc1ccc2nc(Cl)c(CNCc3cccs3)cc2c1 was tested, and the XTT viability was 83.2%. For Cc1nn(C)cc1C(C)Nc1nncc(-c2ccc(C(F)(F)F)cc2)n1 (stereo not drawn), the XTT viability was 77.5%. Work on Clc1cccc(C(c2ccc(CN3CCNCC3)cc2)n2ccnc2)c1 (stereo not drawn) yielded an XTT viability of 76.1%. For Nc1ccc2ncnc(Nc3ccc(OCc4cccc(F)c4)c(Cl)c3)c2c1, the XTT viability was 55.9%. COc1ccc(C2=NN(C3CCCCCC3)C(=O)[C@@H]3CC=CC[C@H]23)cc1OCCCCOc1ccc(-c2nn[nH]n2)cc1 was tested, and the XTT viability was 31%. With Clc1ccc(CN2CCN(C3=NCCN3)CC2)cc1Cl the XTT viability was 81.9%. Cc1nc(-c2ccccn2)nc(NCCc2ccc(S(C)(=O)=O)cc2)c1Cl gave an XTT viability of 66.9%. COc1ccc(-c2nn(C(C)C)c3ncnc(N)c23)cc1OC was tested, and the XTT viability was 95.2%. O=C(Nc1c(O)cccc1-c1nc2c(C(=O)O)cccc2o1)c1cc(-c2ccccc2)on1 was tested, and the XTT viability was 80.2%. Work on CC[P](CC)(CC)=[Au][S][C@H]1O[C@@H](COC(C)=O)[C@H](OC(C)=O)[C@@H](OC(C)=O)[C@@H]1OC(C)=O yielded an XTT viability of 203%. COc1ccc(S(=O)(=O)Nc2ccc(CN3CCN(C(=O)c4cccc(C#N)c4)CC3)cc2)cc1 gave an XTT viability of 144%. Compound COCC(C)NC(=O)CSc1ncnc2sc(-c3ccccc3)cc12 (stereo not drawn) has an XTT viability of 93.6%. Cc1cc(C)c2cc(C(=O)NC3CCCCCCC3)[nH]c2c1 showed an XTT viability of 124%. Compound COc1ccc(Cn2cnc3c(-c4ccco4)nc(Cl)nc32)cc1 has an XTT viability of 98.6%. Compound COc1ccc(-c2onc(C(F)(F)F)c2-c2ccc(Cl)cc2)c(O)c1 has an XTT viability of 0.0885%. Work on COc1ccc(C(=N)N)cc1-c1cn(-c2ccc(C(=N)N)cc2)nn1 yielded an XTT viability of 69.3%. CN1CCN(S(=O)(=O)c2ccc(-c3ccc4c(Nc5ncc(Cl)cn5)ccnc4c3)cc2)CC1 showed an XTT viability of 32.4%. For Clc1ccc(-n2cc(COc3ccnc4ccccc34)nn2)cc1, the XTT viability was 103%. COc1ccc(Cl)cc1NC(=O)CN(C)C(=O)c1cnn(-c2ccccc2)n1 was tested, and the XTT viability was 78.4%. c1ccc(Oc2ccc(-c3cc(N4CCOCC4)[nH]n3)cc2)cc1 was tested, and the XTT viability was 112%. Nc1ncc(Br)cc1-c1nc2cc(Cl)cnc2[nH]1 showed an XTT viability of 131%. Work on N#Cc1ccc(-c2ccc(OCC(N)=O)cc2)cc1 yielded an XTT viability of 73.9%. O=C(C(Cc1c[nH]c2ccccc12)NS(=O)(=O)c1ccc(Cl)cc1)N1CCCCC1 (stereo not drawn) gave an XTT viability of 96.4%. For CCC(Sc1nc2ccccc2o1)C(=O)Nc1nnc(C)s1 (stereo not drawn), the XTT viability was 82.8%. Work on CCc1c(C)nc(-n2nc(C)cc2NC(=O)c2ccccc2SC)[nH]c1=O yielded an XTT viability of -1.13%. Work on c1ccc(-c2nc(NC3CCCCC3)cc(C3CC3)n2)nc1 yielded an XTT viability of 16.4%. c1ccc(Oc2ccc(-c3cc(C4CCOCC4)[nH]n3)cc2)cc1 showed an XTT viability of 98.4%. Cc1cccc(Cn2ccc(NC(=O)c3ccc4c(c3)OCO4)n2)c1 was tested, and the XTT viability was 93.2%. COc1cc(C2=NCCN2)ccc1-c1cn(-c2cccc(C3=NCCN3)c2)nn1 showed an XTT viability of 72.8%. Compound O=C(c1ccc(F)cc1)N(CCNc1ccccc1)c1ccccc1 has an XTT viability of 126%. Compound Cc1cc(OCC(=O)NCc2ccccc2)c2cc(Br)ccc2n1 has an XTT viability of 111%. COc1cccc2c(C)nc(N=C(N)N)nc12 showed an XTT viability of 93.3%. CC(C)n1ncc2c(C(=O)NCC(c3cccs3)N3CCOCC3)cc(-c3ccccc3)nc21 (stereo not drawn) gave an XTT viability of 71.6%. CCN(CC)CCCCCCNc1cc(OC)cc2c(C)ccnc12 gave an XTT viability of 59.3%.

The compounds below were run on Schistosoma mansoni schistosomula (NMRI) (assay: phenotypic severity score (0-4); higher = more antischistosomal effect, active = 2 or more). Conditions: 24 h; 10 µM.
For c1ccc(C[C@@H]2CN(c3nccc(Oc4ccc(-n5ccnc5)cc4)n3)CCN2)cc1, the phenotypic severity score was 0 (inactive). For Cc1nc(-c2cccc(NCc3ccccc3)c2)[nH]c1C, the phenotypic severity score was 0 (inactive). With c1cc(C2=NCCN2)cc(-c2cc(-c3ccc(C4=NCCN4)cc3)no2)c1 the phenotypic severity score was 0 (inactive). With NCCC(O)C(=O)N[C@@H]1C[C@H](N)[C@@H](OC2O[C@H](CN)[C@@H](O)[C@H](O)[C@H]2O)[C@H](O)C1OC1O[C@H](CO)[C@@H](O)[C@H](N)[C@H]1O (stereo partly drawn) the phenotypic severity score was 0 (inactive). With Nc1ccc(C(=O)Nc2ccc(-c3nc4ccccc4o3)cc2)cc1 the phenotypic severity score was 0 (inactive). For Cc1ccc2nc(Cl)c(CNCc3cccs3)cc2c1, the phenotypic severity score was 0 (inactive). With Cc1nn(C)cc1C(C)Nc1nncc(-c2ccc(C(F)(F)F)cc2)n1 (stereo not drawn) the phenotypic severity score was 0 (inactive). With Clc1cccc(C(c2ccc(CN3CCNCC3)cc2)n2ccnc2)c1 (stereo not drawn) the phenotypic severity score was 1 (inactive). For Nc1ccc2ncnc(Nc3ccc(OCc4cccc(F)c4)c(Cl)c3)c2c1, the phenotypic severity score was 4 (active). In the case of COc1ccc(C2=NN(C3CCCCCC3)C(=O)[C@@H]3CC=CC[C@H]23)cc1OCCCCOc1ccc(-c2nn[nH]n2)cc1, the phenotypic severity score was 2 (active). Clc1ccc(CN2CCN(C3=NCCN3)CC2)cc1Cl was tested, and the phenotypic severity score was 1 (inactive). For Cc1nc(-c2ccccn2)nc(NCCc2ccc(S(C)(=O)=O)cc2)c1Cl, the phenotypic severity score was 0 (inactive). For COc1ccc(-c2nn(C(C)C)c3ncnc(N)c23)cc1OC, the phenotypic severity score was 0 (inactive). With O=C(Nc1c(O)cccc1-c1nc2c(C(=O)O)cccc2o1)c1cc(-c2ccccc2)on1 the phenotypic severity score was 0 (inactive). With CC[P](CC)(CC)=[Au][S][C@H]1O[C@@H](COC(C)=O)[C@H](OC(C)=O)[C@@H](OC(C)=O)[C@@H]1OC(C)=O the phenotypic severity score was 4 (active). In the case of COc1ccc(S(=O)(=O)Nc2ccc(CN3CCN(C(=O)c4cccc(C#N)c4)CC3)cc2)cc1, the phenotypic severity score was 0 (inactive). With COCC(C)NC(=O)CSc1ncnc2sc(-c3ccccc3)cc12 (stereo not drawn) the phenotypic severity score was 0 (inactive). For Cc1cc(C)c2cc(C(=O)NC3CCCCCCC3)[nH]c2c1, the phenotypic severity score was 0 (inactive). With COc1ccc(Cn2cnc3c(-c4ccco4)nc(Cl)nc32)cc1 the phenotypic severity score was 0 (inactive). In the case of COc1ccc(-c2onc(C(F)(F)F)c2-c2ccc(Cl)cc2)c(O)c1, the phenotypic severity score was 0 (inactive). With COc1ccc(C(=N)N)cc1-c1cn(-c2ccc(C(=N)N)cc2)nn1 the phenotypic severity score was 0 (inactive). For CN1CCN(S(=O)(=O)c2ccc(-c3ccc4c(Nc5ncc(Cl)cn5)ccnc4c3)cc2)CC1, the phenotypic severity score was 2 (active). Clc1ccc(-n2cc(COc3ccnc4ccccc34)nn2)cc1 was tested, and the phenotypic severity score was 0 (inactive). For COc1ccc(Cl)cc1NC(=O)CN(C)C(=O)c1cnn(-c2ccccc2)n1, the phenotypic severity score was 0 (inactive). In the case of c1ccc(Oc2ccc(-c3cc(N4CCOCC4)[nH]n3)cc2)cc1, the phenotypic severity score was 0 (inactive). For Nc1ncc(Br)cc1-c1nc2cc(Cl)cnc2[nH]1, the phenotypic severity score was 0 (inactive). With N#Cc1ccc(-c2ccc(OCC(N)=O)cc2)cc1 the phenotypic severity score was 0 (inactive). In the case of O=C(C(Cc1c[nH]c2ccccc12)NS(=O)(=O)c1ccc(Cl)cc1)N1CCCCC1 (stereo not drawn), the phenotypic severity score was 0 (inactive). With CCC(Sc1nc2ccccc2o1)C(=O)Nc1nnc(C)s1 (stereo not drawn) the phenotypic severity score was 0 (inactive). CCc1c(C)nc(-n2nc(C)cc2NC(=O)c2ccccc2SC)[nH]c1=O was tested, and the phenotypic severity score was 0 (inactive). With c1ccc(-c2nc(NC3CCCCC3)cc(C3CC3)n2)nc1 the phenotypic severity score was 0 (inactive). c1ccc(Oc2ccc(-c3cc(C4CCOCC4)[nH]n3)cc2)cc1 was tested, and the phenotypic severity score was 0 (inactive). In the case of Cc1cccc(Cn2ccc(NC(=O)c3ccc4c(c3)OCO4)n2)c1, the phenotypic severity score was 0 (inactive). For COc1cc(C2=NCCN2)ccc1-c1cn(-c2cccc(C3=NCCN3)c2)nn1, the phenotypic severity score was 1 (inactive). In the case of O=C(c1ccc(F)cc1)N(CCNc1ccccc1)c1ccccc1, the phenotypic severity score was 1 (inactive). With Cc1cc(OCC(=O)NCc2ccccc2)c2cc(Br)ccc2n1 the phenotypic severity score was 0 (inactive). COc1cccc2c(C)nc(N=C(N)N)nc12 was tested, and the phenotypic severity score was 0 (inactive). With CC(C)n1ncc2c(C(=O)NCC(c3cccs3)N3CCOCC3)cc(-c3ccccc3)nc21 (stereo not drawn) the phenotypic severity score was 2 (active). CCN(CC)CCCCCCNc1cc(OC)cc2c(C)ccnc12 was tested, and the phenotypic severity score was 0 (inactive).
